The list is not random: actives were taken first. Their share in the collection is about 7.4%.
Rab9 prom act: activators of Rab9 promoter | Potency, µM (top dose mostly 9.22 µM), without a hit: at the top dose activation, negative = inhibition, usual class: activators | actives 2.8% (n = 320,000) | Huh7 Rab9 promoter-luciferase reporter, luminescence, 24 h; also: % of control where 0% means no effect; nearly all actives have a fitted effect of over 60% in size
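Huh7 cells stably carrying a Rab9 promoter-luciferase reporter, 1500 cells per well in OP-MEM I with 10% FBS, treated with compound 24 hours at 37C. Luciferase activity read by luminescence after 10 minutes with Amplite reagent.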
SMN2 splice enh: enhancers of SMN2 splice variant expression; HEK293 SMN2-luciferase splicing reporter, luminescence, 30-36 h; Potency, µM (doses to about 46.1 µM), without a hit: at the top dose activity change, positive = activation, most hits filed as activators; actives 2.8% (n = 210,000); AID 1458; also: % of control where 0% means no effect; nearly all actives have a fitted effect of over 55% in size
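qHTS luciferase splicing reporter: luminescence rises when SMN2 exon 7 is included in transfected HEK293 cells. Compound exposure lasted 30-36 h at 37C, with 4.5 mM final sodium butyrate as control, followed by a ONE-Glo read.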
FLuc modulator: firefly luciferase modulation, counter-screen for miR-21 project; P08659; purified FLuc, Km substrates, luminescence inhibition; Potency, µM (series often up to 57.5 µM), for the others: top-dose activity change, negative = inhibition, hits mostly inhibitors; actives 6.9% (n = 360,000); AID 588342;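 also: plate controls were vehicle for no effect and reference inhibitor for full effect; nearly all actives have a fitted effect of over 55% in size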
Target sequence (P08659 whole entry, looked up): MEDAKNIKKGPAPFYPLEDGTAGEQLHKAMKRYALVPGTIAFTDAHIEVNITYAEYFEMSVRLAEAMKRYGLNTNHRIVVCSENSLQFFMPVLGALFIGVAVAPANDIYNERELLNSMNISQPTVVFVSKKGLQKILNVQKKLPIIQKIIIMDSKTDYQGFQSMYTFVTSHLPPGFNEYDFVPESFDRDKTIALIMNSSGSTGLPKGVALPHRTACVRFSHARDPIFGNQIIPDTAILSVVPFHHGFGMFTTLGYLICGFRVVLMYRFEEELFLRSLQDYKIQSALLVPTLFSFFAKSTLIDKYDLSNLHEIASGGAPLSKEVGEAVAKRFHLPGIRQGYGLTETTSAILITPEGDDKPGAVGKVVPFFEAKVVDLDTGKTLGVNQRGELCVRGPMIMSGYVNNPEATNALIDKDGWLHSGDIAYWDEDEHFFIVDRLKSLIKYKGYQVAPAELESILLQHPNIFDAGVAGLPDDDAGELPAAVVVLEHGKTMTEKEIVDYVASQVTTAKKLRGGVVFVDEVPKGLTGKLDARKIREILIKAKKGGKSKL
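Biochemical qHTS of compounds, final roughly 60 µM downward over six points, against 10 nM purified firefly luciferase using Km concentrations of substrates (10 uM D-luciferin, 10 uM ATP) in Tris acetate pH 7.5 buffer; luminescence output.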
NPC1 prom act: NPC1 promoter activation; Huh7 NPC1 promoter luciferase reporter, 24 h; actives 2.4% (n = 320,000); AID 485313; Potency, µM (titrated, usually from 9.22 µM), for the others: at the highest dose activation, actives largely listed as activators; also: % of control where 0% means no effect; nearly all actives have a fitted effect of over 60% in size
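Cells: Huh7 expressing luciferase under the NPC1 promoter, 1500/well. Seeded 2 h, compound added, incubated 24 h at 37 °C. Luciferase reagent, 10 min ambient, then luminescence.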
ELG1 genotoxic: induces genotoxicity in HEK293T cells with luciferase-tagged ELG1; AID 504466; Potency, µM (top dose mostly 46 µM), for inactives: at the top dose activity change, positive = activation, usual class: activators; actives 1.3% (n = 330,000); HEK293T ELG1-luciferase reporter, luminescence, 16 h; also: % of control where 0% means no effect; nearly all actives have a fitted effect of over 60% in size
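16 hr compound incubation (37 °C, 5% CO2) of HEK293T cells carrying luciferase-tagged ELG1; luciferase then measured by ONE-Glo luminescence after 30 min at RT.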
An asterisk follows results filed as active; ? = inconclusive; nt = not tested or not shown; [ ] = dose if it differs, or a comment. Calls follow the shape of the dose curve; as a rule, active = well fitted curve in the direction sought with a large enough effect; inconclusive = small, poorly fitted or top-dose-only effect, or another doubt; inactive = no such curve, though single readings can be large; an effect the other way counts as inactive or inconclusive. Potency is read from the fitted curve at half-maximal effect.

SMILES	Rab9 prom act	SMN2 splice enh	FLuc modulator	NPC1 prom act	ELG1 genotoxic
CCOc1ccc(C(=O)NC(=S)Nc2cccnc2)cc1	2.8µM*	?	?	?	9%
Cc1ccnc(NS(=O)(=O)c2ccc(N=[N+]=[N-])cc2)n1	nt	-9%[9.22 µM]	nt	nt	nt
CCOC(=O)C1CCN(c2ncnc3c(C)csc23)CC1	?	nt	11µM*	25%	?
COc1ccc(CCNc2cc(C)nc3c(-c4ccccc4)cnn23)cc1OC	-1%	-29%	-7%	0%	-5%
Cc1ccc(NC(=O)C2CCCN(S(=O)(=O)c3ccc4[nH]c(=O)ccc4c3)C2)cc1Cl (stereo not given)	nt	nt	0%	nt	nt
COc1ccc(-c2noc(COc3ccccc3OC)n2)cc1OC	3%	12%	?	13%	?
CCCCCCCCCCCCCCCCOCC(CO)OC(C)=O (stereo not given)	nt	3%	nt	nt	nt
Cc1cc(C)c2c(N)c(C(=O)Nc3ccccc3F)sc2n1	2.2µM*	nt	nt	1.8µM*	?
COc1ccc(-n2c(=O)c(C)nc3cnc(Oc4cccc(Cl)c4)nc32)cc1	nt	-11%	nt	nt	nt
CC(=O)Nc1ccc(NC(=S)NC(=O)/C=C/c2ccco2)cc1	4%	nt	-1%	1%	-2%
Cc1ccc(NC(=O)C(Cc2c[nH]c3ccccc23)NC(=O)OCC(C)C)cc1 (stereo not given)	nt	?	3%	nt	nt
Cc1cc(C(=O)CSc2n[nH]c(N)n2)c(C)n1-c1cc(F)ccc1F	?	13%	-3%[2.3 µM]	25%	10%
CCOc1ccc(NC(=O)CSc2nccn2C)cc1	?	?	?	21%	?
Cc1nc2ccc(NC(=O)Cc3c(F)cccc3Cl)cc2s1	2.5µM*	nt	4.8µM*	2.8µM*	?
CCc1ccc(NC(=S)NCc2cccnc2)cc1	11%	nt	-14%	-1%	-1%
Oc1ccccc1C(Sc1nc2ccccc2s1)Sc1nc2ccccc2s1	nt	12%[9.22 µM]	nt	nt	nt
CCOc1ccccc1CNC(=O)c1cc2c(=O)n(Cc3ccco3)ccc2nc1C	nt	nt	3%	nt	nt
CCN(c1ccccc1)c1nnc(NC(=O)Nc2ccc(Br)cc2)s1	nt	nt	-3%	nt	nt
O=C1NC(=Nc2cccnc2)S/C1=C/c1ccc(F)cc1	-6%	nt	11µM*	-4%	3%
COc1ccc(-c2nc3ccccc3c(=O)n2O)cc1	6%	nt	2%	-4%	0%
O=C(N/N=C/C(Cl)=C/c1ccccc1)c1ccncc1	11%	9%	17µM*	-2%	4%
O=C(Nc1cccnc1)Nc1ccc2c(c1)OCO2	?	?	12µM*	?	17%
CCc1cc(C(=O)Nc2ncccc2O)sc1C	2.5µM*	nt	1.3µM*	1.1µM*	0.33µM*
CC(C)NC(=O)NC(=O)COc1c(F)c(F)cc(F)c1F	2%	23%	1%	-2%	-2%
COc1ccc(CCN2C(=NC(=O)CC(C)C)SC3CS(=O)(=O)CC32)cc1 (stereo not given)	2%	17%	3%	-2%	-5%
SMILES	Rab9 prom act	SMN2 splice enh	FLuc modulator	NPC1 prom act	ELG1 genotoxic
Cc1ccc(S(=O)(=O)c2cnc(SCC(=O)Nc3ccccc3C(F)(F)F)[nH]c2=O)cc1C	nt	-8%	11µM*	nt	nt
O=S(=O)(Nc1cccc(-c2ccc(N3CCOCC3)nn2)c1)c1ccc(F)c(C(F)(F)F)c1	nt	nt	9.5µM*	nt	nt
Cc1cc(C(=O)CN2C(=O)c3ccccc3S2(=O)=O)c(C)n1-c1ccccc1	-11%	-16%	2.1µM*	-13%	-27%
CC(C)c1ccc(/C=N/NC(=O)c2ccccn2)cc1	0.32µM*	nt	0.38µM*	0.14µM*	?
CC(=O)Nc1ccc(S(=O)(=O)Oc2cccc(/C=C3\SC(N)=NC3=O)c2)cc1	4%	6%	1%	0%	29%
O=C(OCC#CCNc1nnc(-c2cccc3ccccc23)o1)c1cccs1	2%	nt	3%	-2%	nt
Cc1c(CC(=O)N[C@@H](C)C(=O)O)c(=O)oc2cc3occ(-c4ccccc4)c3cc12	-2%	nt	21µM*	-1%	-6%
NC(=O)[C@H]1CC2(CC(c3cccc(NC(=O)COc4ccc(Cl)cc4)c3)=NO2)CN1C(=O)[C@H]1CCC(=O)N1 (stereo not given in full)	-8%	nt	12µM*	-1%	2%
CCOC(=O)c1c(-c2ccccc2)nc2c(C)cccn12	1%	-12%	?	-4%	-8%
COC(=O)Cc1ccc(NC(=S)N2CCCC(CO)C2)cc1 (stereo not given)	?	nt	0.85µM*	?	?
O=C(Nc1cccc(NC(=O)c2nccc3ccccc23)c1)c1ccco1	3%	-7%	8.5µM*	1%	?
O=C(Nc1ccc2c(c1)CCC2)Nc1ccc(F)cc1F	0.79µM*	nt	?	1.3µM*	?
N#Cc1c(NC(=O)c2ccccc2)sc2c1CCCCC2	0.56µM*	0.63µM*	?	0.79µM*	?
N#Cc1ccccc1OCCN1C(=O)c2ccccc2C1=O	29%	nt	?	26%	13µM*
Cc1ccccc1OCc1nc(-c2ccc(NC(=O)c3ccc4c(c3)OCO4)cc2)no1	4%	-8%	?	19%	9%
Nc1ccc(C(=O)N2N=C(c3ccccc3)CC2(O)C(F)(F)F)cc1 (stereo not given)	2%	nt	12µM*	15%	0%
c1ccn2c(SCc3cn4ccsc4n3)nnc2c1	2.5µM*	14µM*	17µM*	?	?
Nc1nonc1-n1nnc(C(=O)N/N=C/c2ccc3c(c2)OCO3)c1-c1ccccc1	0%	nt	?	-2%	-7%
Cc1ccc(NC(=O)c2oc3ccccc3c2NC(=O)C2CCCO2)cc1C (stereo not given)	2.5µM*	13µM*	?	2.8µM*	7%
Nc1nc(-c2ccc3c(c2)CCO3)cs1	?	10µM*	?	18%	19%
CC(=O)Nc1cccc(NC(=O)c2cc3c(=O)n4cccc(C)c4nc3n2C)c1	nt	nt	-6%	nt	nt
CCc1nnc(NC(=O)C2COc3ccccc3O2)s1 (stereo not given)	2.8µM*	11µM*	12µM*	3.2µM*	?
Cc1ccc(SCC(=O)c2ccc[nH]2)cc1	?	?	24µM*	?	?
COc1cc2ccccc2cc1C(=O)NCC(c1cccs1)N(C)C (stereo not given)	?	?	5.4µM*	2.8µM*	16%
Brc1cc2c(cc1-c1nc3ccccc3s1)OCO2	27%	nt	12µM*	24%	12%
SMILES	Rab9 prom act	SMN2 splice enh	FLuc modulator	NPC1 prom act	ELG1 genotoxic
COc1ccccc1CNC(=O)C1COc2ccccc2O1 (stereo not given)	-6%	?	?	15%	18µM*
Cc1oc2c(c1C(=O)NCc1cccc(Br)c1)C1=NCCN1C=N2	nt	nt	0%	nt	nt
CC(C)(C)c1ccc(S(=O)(=O)NCC(=O)Nc2ccc(-c3nc4ccccc4s3)cc2)cc1	27%	11µM*	?	-2%	?
Cc1cc(OCC(=O)N2CCOCC2)ccc1[N+](=O)[O-]	2.8µM*	nt	24µM*	3.2µM*	?
CC1=C(C(=O)Nc2cccnc2)C(c2ccc(Cl)cc2)n2nc(SCc3ccccc3)nc2N1 (stereo not given)	nt	4%	0%	nt	nt
N/C(=N/OC(=O)c1cccc([N+](=O)[O-])c1)c1cccc([N+](=O)[O-])c1	12%	0%	?	15%	8%
Cc1ccc(C(=O)N/N=C\c2ccc(OC(=O)c3cccs3)cc2)cn1	0%	11%	-2%	4%	5%
CCc1ccc(C(=O)c2cncc(Br)c2)cc1	nt	?	17µM*	nt	nt
CC1CCC(NC(=O)Cn2ncc3ccccc32)CC1 (stereo not given)	?	?	?	?	10µM*
O=C(Nc1ccccc1F)c1ccc(OCc2ccccc2)cc1	?	22µM*	?	?	?

Bioassay records as filed in PubChem BioAssay.
